Drawing on PubChem BioAssay AID588727 (Southern Research Specialized Biocontainment Screening …, 2011), this text covers inhibition for 32 compounds.

Each structure is given as a SMILES string. In all, about 350,000 compounds went through this assay and about 450 (0.13%) were called active. No rule for the calls is given here. A selection follows. Potency and affinity values are given separately.

This assay can be described thus: inhibitors of VEEV TC-83 cytopathic effect, confirmation, Vero cells (AID 588727). As to conditions: VEEV TC-83 cytopathic effect inhibition, at 20 µM. Background: Protection from cytopathic effect is a common read-out in antiviral testing.
[1] abbreviates: stronger effect = higher value unless noted.
Where [2] appears, read: measured here: 10K pilot screen inhibition, stronger effect = higher value.

For `CCOc1ccc(CCNC(=O)CCS(=O)(=O)c2ccc(OC)cc2)cc1OCC`, under setting [1], the inhibition – broadly, the share of the control response that was lost under treatment – was 0.09% (inactive).

As for `O=C(Cn1ncc2c([nH]c3ccccc32)c1=O)NCCc1ccc(Cl)cc1`, under setting [1], the inhibition is 1.06% (inactive).

With `CCN(CC)c1ccc(-n2cc3c(=O)n(C)c(=O)n(C)c3c2)cc1`, the inhibition under setting [1] is 5.43% (inactive).

`Cc1ccc(C)c(NC(=O)c2ccc3ccccc3n2)c1`: the inhibition under setting [1] was 4.34% (inactive).

Consider `C[C@@H]1O[C@@H](O[C@@H]2C=C3CCC4C(CC[C@]5(C)[C@@H](c6ccc(=O)oc6)CC[C@]45O)[C@@]3(C)CC2)[C@H](O)[C@H](O)[C@H]1O` (some centres undefined), for which, under setting [1], the inhibition is 23.8% (inactive).

`CC(=O)OCC(=O)C1(O)CCC2C3CC(C)C4=CC(=O)CCC4(C)C3C(O)CC21C` (centres undefined): the inhibition under setting [1] is 2.53% (inactive).

Take `CNC(=O)Nc1ccc(C(=O)N/N=C\C23CC[C@@H](O)CC2(O)CC[C@@H]2[C@@H]3CCC3(C)C(C4=CC(=O)OC4)CCC23O)cc1` (some centres undefined): under setting [1], the inhibition is 3.29% (inactive).

Consider `CCCOC1(NC(=O)c2ccccc2)C(C)=CC(=O)C=C1C`, for which, under setting [1], the inhibition result was “inactive”.

For `CC1CC(C)CN(S(=O)(=O)c2ccc(C(=O)N3CCN(c4ccccc4)CC3)cc2)C1` (centres undefined), the inhibition under setting [1] was 1.42% (inactive).

Turning to `CCOc1ccc(NS(=O)(=O)c2ccc(C(=O)N(C)CC(=O)Nc3ccc(OC)cc3)cc2)cc1`, under setting [1], the inhibition was 4.36% (inactive).

In the case of `Cc1ccc(-n2c(SCC(=O)O)nc3sc4c(c3c2=O)CC(C)(C)SC4)cc1`, the inhibition under setting [1] was 0.39% (inactive).

Take `CCN1C(=O)/C(=C/c2cn(-c3ccccc3)nc2-c2cccnc2)SC1=S`: under setting [1], the inhibition was 0.65% (inactive).

In the case of `O=C(COc1ccccc1)Nc1nc2c(s1)CCCC2`, under setting [1], the inhibition was 3.03% (inactive).

With `COc1ccc(OCC(=O)Nc2nc3c(s2)CCCC3)cc1`, the inhibition under setting [1] was 5.92% (inactive).

With `CC1CCc2nc(NC(=O)Cc3cccs3)sc2C1` (centres undefined), under setting [1], the inhibition is 4.77% (inactive).

For the compound `O=C(CCCc1cccs1)Nc1nc2c(s1)CCCC2`, the inhibition under setting [1] was 5.78% (inactive).

For the compound `CCOC1CCCC(n2cnc3c(=S)nc[nH]c32)O1` (centres undefined), the inhibition under setting [1] was 2.72% (inactive).

Consider `CCCC(=O)Nc1ccc(NC(=O)c2cccc(OC)c2)cn1`, for which, under setting [1], the inhibition was 0.41% (inactive).

As for `COc1ccccc1CCC(=O)OCC(=O)NC1CC1`, the inhibition under setting [1] is 2.29% (inactive).

On to `CC1=NOC2(C1)N(C)c1ccccc1C2(C)C` (centres undefined), for which the inhibition under setting [1] is 0.08% (inactive).

Consider `CCN(CC)S(=O)(=O)c1ccc(C2=NOC3(C2)N(C)c2ccccc2C3(C)C)cc1` (centres undefined), for which the inhibition under setting [1] was 8.77% (inactive).

`CCn1c(SCC(=O)OC)nnc1-c1ccncc1`: the inhibition under setting [1] is 0.14% (inactive).

In the case of `COc1cccc(CC(=O)OCC(=O)NC(C)c2ccc(F)cc2)c1` (centres undefined), the inhibition under setting [1] was 4.67% (inactive).

Turning to `Cc1cc(-c2nnc(SCCC(=O)Nc3ccccc3)o2)no1`, the inhibition under setting [1] was 0.79% (inactive).

Regarding `O=C(CSc1nnnn1C1CC1)Nc1ccc(S(=O)(=O)N2CCOCC2)cc1`, under setting [1], the inhibition is 1.19% (inactive).

Regarding `CN(C)c1ccc(/C=C/c2c([N+](=O)[O-])c(=O)n(C)c(=O)n2C)cc1`, the inhibition under setting [1] was 0.74% (inactive).

For `COc1ccc(/C=C/c2c([N+](=O)[O-])c(=O)n(C)c(=O)n2C)cc1`, the inhibition under setting [1] was 0.41% (inactive).

As for `Cc1ccc(S(=O)(=O)Nc2cccc(C(=O)N3CCOCC3)c2)cc1`, under setting [1], the inhibition result is “inactive”.

Take `Cc1cc(C)cc(NC(=O)CSc2nc3ccccc3nc2N2CCCCC2)c1`: the inhibition is 3.44% (inactive) (stronger effect = higher value) and 1.42% under setting [2].

In the case of `Cc1cc(C)cc(NC(=O)CSc2nc3ccccc3nc2N2CCCC2)c1`, the inhibition was 4.9% (inactive) (stronger effect = higher value) and 0.985% under setting [2].

As to `CCc1ccc(C(C(=O)NC2CCCC2)N(C(=O)c2csnn2)C2CC2)cc1` (centres undefined), the inhibition under setting [1] is 0.43% (inactive).

As for `CCN(CC)S(=O)(=O)c1ccc(OC)c(NS(=O)(=O)c2ccc(F)cc2)c1`, the inhibition result under setting [1] is “inactive”.
